Where “and” joins values, the source holds several entries; their conditions need not be identical. Identical values can stand only once. About 83,000 compounds went through this panel and 20% of them were active in at least one assay; those are over-represented in the sample as a whole.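 Activity criterion: percent growth below 10, measured after cells in 96-well plates were exposed to a single compound concentration for 48 hours.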 Calls of active or inactive are those of the source.

Experiment in all cases: NCI-60 one-dose screen, 48 h (100 = growth as untreated, 0 = no growth, -100 = all killed)
Holding throughout (details): 10 µM unless noted

Assay [1] concerns HCT-15 colon.
For assay [2], the system named is HT29 colon.
For assay [3], the system named is SNB-75 CNS.
Assay [4] relates to SNB-19 CNS.
Assay [5] deals with U251 CNS.
The test system of assay [6] is PC-3 prostate.
Assay [7] deals with SK-MEL-5 melanoma.
Assay [8] has as its system UACC-62 melanoma.
For assay [9], the system named is LOX IMVI melanoma.
For assay [10], the system named is SK-MEL-28 melanoma.
Assay [11] deals with SK-MEL-2 melanoma.
Assay [12] concerns EKVX NSCLC.
For assay [13], the system named is UO-31 renal.
Assay [14] relates to TK-10 renal.
The subject of assay [15] is ACHN renal.
In assay [16] the test system is CAKI-1 renal.
Assay [17] concerns A498 renal.
Assay [18] deals with CCRF-CEM leukemia.
For assay [19], the system named is SN12C renal.
The test system of assay [20] is MOLT-4 leukemia.

Turning to `O=C1OC2(c3ccccc31)c1ccc(O)c(O)c1Oc1c2ccc(O)c1O`, the growth in assay [1] was 94.5% (inactive) and 123% (inactive); in assay [2], 102% (inactive) and 116% (inactive); in assay [3], 101% (inactive) and 88.3% (inactive); in [4], 110% (inactive) and 108% (inactive); in assay [5] it was 104% (inactive); in assay [6], 81% (inactive) and 89.2% (inactive). Also, the growth was 106% (inactive) and 100% (inactive) in [7]; 108% (inactive) and 102% (inactive) in assay [8]; 90.7% (inactive) and 103% (inactive) in [9]; 112% (inactive) and 117% (inactive) in [10]; 85.1% (inactive) in [11]; 105% (inactive) and 128% (inactive) in assay [12]. Besides, the growth in assay [13] is 90.2% (inactive) and 87.8% (inactive); in assay [14], 105% (inactive) and 101% (inactive); in [15], 101% (inactive) and 113% (inactive); in assay [16] it was 104% (inactive) and 114% (inactive); in assay [17], 114% (inactive) and 97.9% (inactive); in assay [18] it was 90.8% (inactive) and 110% (inactive).

Take `Cn1cc(-c2cc3c(Nc4ccc(CC(=O)Nc5cc(C(C)(C)C)on5)cc4)ncnc3[nH]2)cn1`: the growth in assay [1] is 17.5% (inactive) and 34.6% (inactive); in assay [2], -8.17% (active) and -11.7% (active); in assay [3], -44.8% (active) and -42.3% (active); in assay [4], 2.07% (active) and 3.84% (active); in [5] it was 0.087% (active) and -9.38% (active); in [6], -21.4% (active) and 1.57% (active). For the same compound, the growth was -50.7% (active) and 1.16% (active) in [7]; -77.9% (active) and -80% (active) in assay [8]; 1.91% (active) and 2.35% (active) in assay [9]; -20.2% (active) and -18.4% (active) in assay [10]; -60.5% (active) and -81% (active) in assay [11]; 6.89% (active) and 10.1% (inactive) in assay [12]. The growth is -10.9% (active) and -7.98% (active) in assay [19]; -11.4% (active) and 9.42% (active) in [13]; 0.328% (active) and -17.2% (active) in [14]; -6.75% (active) and 6.73% (active) in assay [15]; -10.5% (active) and 7.18% (active) in assay [16]; 14.3% (inactive) and 5.35% (active) in [18]. Moreover, in assay [20], the growth was 9.74% (active) and 5.37% (active).

As to `CC1=CCC2CC1C2(C)C` (stereo unspecified), the growth in [1] is 99.5% (inactive) and 94% (inactive); in assay [2] it was 114% (inactive) and 105% (inactive); in assay [3], 102% (inactive) and 90.3% (inactive); in assay [4] it was 95.8% (inactive) and 101% (inactive); in [5] it was 97.4% (inactive) and 92% (inactive); in [6] it was 101% (inactive) and 89.5% (inactive). Besides, the growth is 102% (inactive) and 87.7% (inactive) in assay [7]; 97% (inactive) and 93.6% (inactive) in [8]; 93.4% (inactive) and 88.6% (inactive) in assay [9]; 97.5% (inactive) and 102% (inactive) in assay [10]; 88.2% (inactive) and 108% (inactive) in assay [11]; 91.7% (inactive) and 83.2% (inactive) in assay [12]. The growth in assay [13] was 89% (inactive) and 96.1% (inactive); in [14], 113% (inactive) and 119% (inactive); in assay [15], 102% (inactive) and 96.1% (inactive); in assay [16], 76.2% (inactive) and 82.8% (inactive); in assay [17], 103% (inactive) and 81% (inactive); in [18] it was 121% (inactive) and 114% (inactive). The growth in assay [20] was 96.1% (inactive) and 96% (inactive).

Take `CCOC(=O)C(C(=O)OCC)C(c1ccccc1)N1CCN(c2ccccc2)CC1` (stereo unspecified): the growth in [1] is 108% (inactive) and 94.8% (inactive); in assay [2] it was 107% (inactive) and 106% (inactive); in assay [3], 94.7% (inactive) and 103% (inactive); in assay [4], 99.4% (inactive) and 110% (inactive); in assay [5] it was 105% (inactive) and 98% (inactive); in assay [6] it was 110% (inactive) and 109% (inactive). Moreover, the growth was 105% (inactive) and 102% (inactive) in assay [7]; 98.7% (inactive) and 107% (inactive) in assay [8]; 103% (inactive) and 98.4% (inactive) in assay [9]; 109% (inactive) and 111% (inactive) in [10]; 105% (inactive) and 100% (inactive) in assay [11]; 107% (inactive) and 103% (inactive) in assay [12]. For the same compound, the growth in assay [19] was 98.2% (inactive) and 110% (inactive); in assay [13], 73.8% (inactive) and 78.9% (inactive); in [15] it was 105% (inactive); in [16], 112% (inactive) and 98.1% (inactive); in assay [17] it was 139% (inactive) and 107% (inactive); in assay [18] it was 95.9% (inactive). In addition, the growth in assay [20] was 103% (inactive) and 99.1% (inactive).

Regarding `CCN(CC)CCCC(C)N(Cc1ccccc1)CC(O)c1ccc(Cl)cc1` (stereo unspecified), the growth in assay [1] is 101% (inactive) and 97.9% (inactive); in assay [2] it was 108% (inactive) and 92.5% (inactive); in [3] it was 109% (inactive) and 90.6% (inactive); in assay [4], 109% (inactive) and 107% (inactive); in assay [5], 105% (inactive) and 102% (inactive); in [6], 87.7% (inactive) and 93.2% (inactive). The growth is 100% (inactive) and 105% (inactive) in [7]; 95.8% (inactive) and 106% (inactive) in assay [8]; 99.7% (inactive) and 97.5% (inactive) in assay [9]; 109% (inactive) and 106% (inactive) in assay [10]; 105% (inactive) and 103% (inactive) in assay [11]; 106% (inactive) and 96.2% (inactive) in [12]. The growth in assay [19] was 100% (inactive) and 104% (inactive); in [13] it was 94.7% (inactive) and 90.9% (inactive); in assay [15], 117% (inactive) and 103% (inactive); in assay [16], 109% (inactive); in assay [17] it was 91% (inactive) and 116% (inactive); in [18] it was 103% (inactive) and 120% (inactive). The growth in [20] was 107% (inactive) and 103% (inactive).

Consider `Cn1cnc([N+](=O)[O-])c1Sc1ncnc2nc[nH]c12`, for which the growth is 83.6% (inactive) and 95.5% (inactive) in assay [1]; 59.4% (inactive) and 73.2% (inactive) in [2]; 39.2% (inactive) and 58% (inactive) in assay [3]; 96.8% (inactive) and 110% (inactive) in [4]; 78.6% (inactive) and 93.7% (inactive) in [5]; 76.6% (inactive) and 91.5% (inactive) in assay [6]. Besides, the growth was 77.9% (inactive) in assay [7]; 20.2% (inactive) and 35.8% (inactive) in assay [8]; 22.4% (inactive) and 22.5% (inactive) in assay [9]; 105% (inactive) and 116% (inactive) in assay [10]; 57.7% (inactive) and 74.8% (inactive) in assay [11]; 83.3% (inactive) and 109% (inactive) in assay [12]. In addition, the growth was 75.8% (inactive) and 83.2% (inactive) in [19]; 63.4% (inactive) and 69% (inactive) in [13]; 52.8% (inactive) and 44.3% (inactive) in assay [14]; 84% (inactive) and 121% (inactive) in [15]; 49.2% (inactive) and 75.8% (inactive) in assay [16]; 48% (inactive) and 42.6% (inactive) in assay [18]. Further, the growth in assay [20] was 66.1% (inactive) and 56.6% (inactive).

As for `CC(C)Cc1ccc(C(C)C(=O)NCc2ccc(Cn3c(=O)sn(CCCI)c3=O)cc2)cc1` (stereo unspecified), the growth is 101% (inactive) and -54.2% (active) in assay [1]; 61.7% (inactive) and -58.7% (active) in assay [2]; 95.4% (inactive) and -73.6% (active) in assay [3]; 85.4% (inactive) and 37.4% (inactive) in assay [4]; 83.4% (inactive) and -70.5% (active) in assay [5]; 93.6% (inactive) and -70% (active) in assay [6]. Besides, the growth in assay [7] is 74.2% (inactive) and -96.6% (active); in assay [8], 95.2% (inactive) and -83.2% (active); in assay [9], 99.6% (inactive) and -96.6% (active); in assay [10] it was 106% (inactive) and -72.2% (active); in [11], 104% (inactive) and -40.1% (active); in [12], 90.6% (inactive) and -64.7% (active). Moreover, the growth in assay [19] is 90.4% (inactive) and -76.9% (active); in [13], 70.3% (inactive) and -100% (active); in [15], 72% (inactive) and -100% (active); in assay [16], 92.1% (inactive) and -82.9% (active); in assay [17], 79.4% (inactive) and -2.41% (active); in assay [18], 37% (inactive) and 2.58% (active). The growth in [20] is 49% (inactive) and -3.72% (active).

On to `CCN(CC)CCNc1cc(-c2cccc(OC(F)(F)F)c2)nc2ccc(N3CCCC3)cc12`, for which the growth in [1] is 24.3% (inactive) and 3.13% (active) and 13.6% (inactive); in assay [2], 10.9% (inactive) and -11.1% (active) and 1.35% (active); in assay [3], 86.4% (inactive) and 51.9% (inactive); in [4] it was 2.91% (active) and 15.2% (inactive) and 36.9% (inactive); in assay [5] it was 46.2% (inactive) and -36.6% (active) and 15.6% (inactive); in [6] it was -94.4% (active) and 7.18% (active) and 28.2% (inactive). Moreover, the growth was -2.81% (active) and -88% (active) and 7.43% (active) in assay [7]; -64.9% (active) and -73.2% (active) and -23.9% (active) in assay [8]; -40.9% (active) and -59.6% (active) and -51.7% (active) in assay [9]; -9.25% (active) and -32.5% (active) and 11% (inactive) in [10]; 52.2% (inactive) and -30.5% (active) and 4.6% (active) in [11]; 73.5% (inactive) and 59.5% (inactive) and 42.8% (inactive) in [12]. Also, the growth in assay [19] was 3.62% (active) and 3.14% (active) and 38.1% (inactive); in assay [13], 10.4% (inactive) and -12.9% (active) and 29.7% (inactive); in assay [15], 24.4% (inactive) and 12.9% (inactive) and 27.7% (inactive); in assay [16], 49.1% (inactive) and 34.2% (inactive) and 23.1% (inactive); in [17], 71.2% (inactive) and 4.86% (active) and 50.8% (inactive); in assay [18], -30.4% (active) and -4.6% (active) and 2.25% (active). In addition, in assay [20], the growth is -19.7% (active) and -14.3% (active) and 3.16% (active).

Values taken from PubChem BioAssay (NCI).
